Compound activity: PubChem BioAssay, Broad Institute
Many of the other results were omitted from the sample, so hits are more common in it than they were.
NOMO-1 viab: STK33 inhibitor candidate reducing NOMO-1 cell viability; AID 2330; 37,000 tested, 7.5% active; inhibition, % (test concentration not listed); NOMO-1 AML viability, CellTiter-Glo luminescence, 72 h; in the data active = inhibition above about 80%; inconclusive = no clear call, values can overlap the other calls
STK33 inh: inhibitors of human STK33 kinase | 27,000 tested, 0.44% active | AID 2322 | ADP-Glo luminescence, MBP substrate | Q9BYT3 | inhibition, % at 12.5 µM; in the data active = inhibition above about 20%; inconclusive = no clear call, values can overlap the other calls
Target sequence (Q9BYT3 whole entry, looked up): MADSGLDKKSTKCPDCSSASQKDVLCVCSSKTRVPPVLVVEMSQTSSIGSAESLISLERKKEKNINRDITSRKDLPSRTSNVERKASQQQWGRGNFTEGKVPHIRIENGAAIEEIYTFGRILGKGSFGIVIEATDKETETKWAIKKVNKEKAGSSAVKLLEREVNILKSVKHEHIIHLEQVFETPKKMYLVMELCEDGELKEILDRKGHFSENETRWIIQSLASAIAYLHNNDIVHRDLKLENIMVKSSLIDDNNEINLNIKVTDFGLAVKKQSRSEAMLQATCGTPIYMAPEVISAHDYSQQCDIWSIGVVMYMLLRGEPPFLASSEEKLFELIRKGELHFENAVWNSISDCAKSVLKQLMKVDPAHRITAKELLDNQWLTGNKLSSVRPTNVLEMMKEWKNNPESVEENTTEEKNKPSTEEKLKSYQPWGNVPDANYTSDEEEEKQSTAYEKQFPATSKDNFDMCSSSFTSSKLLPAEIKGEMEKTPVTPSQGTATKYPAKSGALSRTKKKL
PD-1 reversal: reversal of PD-1 mediated T-cell inhibition; primary human CD4 T cells, PD-L1 beads, CellTiter-Glo 96 h; activation, % (test concentration not listed); 29,000 tested, under 10 active; call rule not given here
Large screens that a line does not name were inactive.

Cc1ccnc(NC(c2ccccn2)c2ccc3ccc(C)nc3c2O)c1 (stereo not given)	NOMO-1 viab 116
Cc1cccc(C(=O)NN(c2ccccc2)c2ccccc2)c1	none (no result: STK33 inh)
NC(N)=NC(N)=Nc1ccccc1	none (no result: PD-1 reversal)
Nc1c(C(=O)NCc2ccccc2)c2nc3ccccc3nc2n1CCO	none
O=C(COc1ccc(Cl)cc1CO)Nc1ccccc1F	none
Cn1c(SCC(=O)Nc2ccc(C(N)=O)cc2)nnc1-c1ccccn1	none
COc1ccc(-c2oc3c(OC)c(OC)c(OC)c(O)c3c(=O)c2OC)cc1OC	NOMO-1 viab 107.3
Cc1ccccc1-c1noc(CCC(=O)Nc2ccc(Cl)cc2)n1	none
c1ccc(N=C(Nc2ccccc2)Nc2ccccc2)cc1	NOMO-1 viab 89 (no result: STK33 inh)
COC(=O)COc1cccc(NC(=O)c2ccccc2I)c1	NOMO-1 viab 109.6 (no result: PD-1 reversal)
C[C@@H]1CCCCO[C@@H](CN(C)CC2CCCCC2)[C@@H](C)CN([C@H](C)CO)C(=O)c2cc(NC(=O)Nc3ccc(F)cc3)ccc2O1	NOMO-1 viab 115.3
C[C@@H]1CN([C@@H](C)CO)C(=O)c2cc(NC(=O)Nc3ccc4c(c3)OCO4)ccc2O[C@H]1CN(C)Cc1ccc(C(=O)Nc2ccccc2N)cc1	none (no result: STK33 inh)
CC(Sc1ncnc2nc[nH]c12)c1ccccc1Cl (stereo not given)	none (no result: STK33 inh)
COc1ccc(NC(=O)Nc2ccc3c(c2)CC(=O)N([C@@H](C)CO)C[C@@H](C)[C@@H](CN(C)Cc2ccc(C(=O)Nc4ccccc4N)cc2)O3)cc1	NOMO-1 viab 86.4 (no result: STK33 inh)
CCn1c2ccccc2c2cc(NS(=O)(=O)c3ccccc3)ccc21	NOMO-1 viab 136.4 (no result: STK33 inh)
CS(=O)(=O)N(CC(=O)NC1CCCCC1)c1ccc2c3c(cccc13)CC2	none
C[C@H](CO)N1C[C@H](C)[C@H](CN(C)S(=O)(=O)c2ccc(Cl)cc2)Oc2c(NC(=O)c3ccc(-c4nccs4)cc3)cccc2C1=O	NOMO-1 viab 84.0 (no result: STK33 inh)
NC(=O)c1ccccc1NCC(=O)c1ccc(F)cc1	none (no result: STK33 inh)
COc1cc2c(cc1O)C(=O)CC1C(C)(C)C(=O)CCC21C (stereo not given)	none
COc1ccc(CN(C)C[C@H]2Oc3c(NC(=O)Nc4ccc(F)cc4)cccc3C(=O)N([C@H](C)CO)C[C@@H]2C)cc1	none (no result: STK33 inh)
COc1ccc([N+](=O)[O-])cc1CNCCO	none
COc1ccc(C)cc1S(=O)(=O)NCc1ccncc1	none
C[C@@H]1CN([C@H](C)CO)C(=O)c2cccc(NC(=O)c3nc4ccccc4s3)c2O[C@@H]1CN(C)S(=O)(=O)c1ccc(Cl)cc1	none (no result: STK33 inh)
COc1c(OC)c(O)c2c(=O)c(O)c(-c3ccccc3)oc2c1OC	none
COc1cc(C2c3c(cc(OC)c(O)c3OC)CC(CO)C2CO[C@@H]2O[C@H](CO)[C@@H](O)[C@H](O)[C@H]2O)cc(OC)c1O (stereo not given in full)	none
COc1ccc(OC)c(N(CC(=O)Nc2ccc(I)cc2C)S(C)(=O)=O)c1	none
O=C(CSc1ncnc2scc(-c3ccc(Cl)cc3)c12)Nc1ccc2c(c1)OCCO2	none (no result: PD-1 reversal)
Cc1ccc([N+](=O)[O-])cc1N(CC(=O)Nc1cccc(F)c1)S(C)(=O)=O	none (no result: PD-1 reversal)
O=C(Oc1c(CN2CCOCC2)cc(Cl)c2cccnc12)c1ccc([N+](=O)[O-])cc1	NOMO-1 viab 139
C[C@@H]1CN([C@@H](C)CO)C(=O)c2cccc(NC(=O)c3nc4ccccc4s3)c2O[C@H]1CN(C)S(=O)(=O)c1ccccc1	none (no result: STK33 inh)
Cc1ccc(S(=O)(=O)Nc2ccc3c(c2)C(=O)N([C@@H](C)CO)C[C@@H](C)[C@@H](CN(C)Cc2ccc(Cl)c(Cl)c2)O3)cc1	NOMO-1 viab 117.4 (no result: STK33 inh)
C[C@H]1CN([C@@H](C)CO)C(=O)c2cccc(NC(=O)c3ccc(-c4nccs4)cc3)c2O[C@H]1CN(C)Cc1ccc(C(F)(F)F)cc1	none (no result: STK33 inh, PD-1 reversal)
COc1ccc(C)cc1S(=O)(=O)N1CCC(C(=O)Nc2cc(Cl)ccc2Cl)CC1	none
COc1ccc(NC(=O)Nc2nn(Cc3c(F)cccc3Cl)cc2Br)c(OC)c1	none
COc1ccc(NC(=O)Nc2ccc3c(c2)C(=O)N([C@H](C)CO)C[C@@H](C)[C@@H](CN(C)Cc2ccc4c(c2)OCO4)O3)cc1	none
O=C1C(SCCO)=C(SCCO)C(=O)c2ccccc21	NOMO-1 viab 114 (no result: PD-1 reversal)
C[C@@H]1CN([C@H](C)CO)C(=O)c2cc(NS(=O)(=O)c3ccccc3)ccc2O[C@@H]1CN(C)Cc1ccc(Cl)c(Cl)c1	none (no result: STK33 inh)
COc1ccc(CN(C)C[C@@H]2Oc3c(NC(=O)Nc4ccccc4)cccc3C(=O)N([C@@H](C)CO)C[C@H]2C)cc1	NOMO-1 viab 100.2 (no result: STK33 inh, PD-1 reversal)
COc1ccc(NS(=O)(=O)c2ccccc2)cc1CN1C(=O)c2ccccc2C1=O	none (no result: NOMO-1 viab, PD-1 reversal)
N#Cc1c(SC2CCCC2)nsc1SC1CCCC1	none
C[C@H]1CN([C@@H](C)CO)C(=O)c2cc(NC(=O)Cc3ccccc3)ccc2O[C@H]1CN(C)Cc1ccncc1	NOMO-1 viab 92.4
C=C(C(=O)O)C1C(OC(=O)/C(=C/CO)CO)CC(C)(O)C2CC(OC(C)=O)C(C)=CC12 (stereo not given)	none
COc1ccc(CNCCCN2CCOCC2)cc1OC	none (no result: PD-1 reversal)
C[C@@H]1CCCCO[C@H](CN(C)CC2CCCCC2)[C@@H](C)CN([C@H](C)CO)C(=O)c2cc(NC(=O)Nc3ccccc3)ccc2O1	NOMO-1 viab inconclusive (no result: PD-1 reversal)
CS(=O)(=O)N(CC(=O)Nc1ccc(Cl)c(Cl)c1)c1cc(Cl)cc(Cl)c1	none
COc1ccc(-c2cc(C(F)(F)F)n3nc(C(=O)N(C)Cc4cnn(C)c4C)cc3n2)cc1OC	STK33 inh inconclusive
COc1cccc2c1C(=O)c1ccc3c(c1C2=O)C(=O)CC(C)(O)C3 (stereo not given)	NOMO-1 viab 93
COC(=O)C1=C(C)NC(=O)CC1c1ccccc1C (stereo not given)	none (no result: STK33 inh)
Cc1cc(OCC(=O)Nc2ccccc2N2CCN(C)CC2)cc(C)c1Cl	none
CCOC(=O)C1CCN(C(=O)Nc2ccc3snnc3c2)CC1	NOMO-1 viab 106
C[C@H](CO)N1C[C@H](C)[C@H](CN(C)Cc2ccc(Oc3ccccc3)cc2)Oc2c(NC(=O)Nc3ccc(F)cc3)cccc2C1=O	none (no result: STK33 inh)
COc1cc(O)c2c(=O)c(OC)c(-c3ccc(OC)c(OC)c3)oc2c1	none
Cc1cc(C(=O)CSc2nnc3ccccn23)c(C)n1-c1cc(Cl)ccc1Cl	none (no result: PD-1 reversal)
Cc1cc(N(CC(=O)Nc2ccc(F)c(Cl)c2)S(C)(=O)=O)ccc1Br	NOMO-1 viab 93
Cc1ccc(S(=O)(=O)Nc2ccc3c(c2)C(=O)N([C@H](C)CO)C[C@H](C)[C@H](CN(C)Cc2ccc(Cl)c(Cl)c2)OCCCC[C@@H](C)O3)cc1	NOMO-1 viab 110.7
